Structures are written as SMILES. The whole screen tested about 3,200 compounds, of which about 2,600 (81%) were called active.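 The calls were made as follows: active = activation above the all-compound mean plus 3 SD, ignoring values outside control-based bounds (cut at about 4.8% in these data); inactive = the rest.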 The set was probably picked from earlier hits. These entries were drawn from the full list.

The experiment is described as follows: EDANS-DABCYL substrate optical interference, artefact control for kallikrein-7 zymogen activator project, biochemical, fluorescence intensity, high throughput (AID 686952).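 Also: value is the 4 h activation minus the activation read at time zero.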 As to conditions: no enzyme, 4 h, at 7 µM, active compounds read high, solvent 0%, active enzyme control 100%.
Take `c1ccc(-c2cn3cccnc3n2)cc1`: the activation was 72.3% (active).

On to `CCNC(=S)Nc1ccc2c(c1)c(=O)n(C)n2Cc1ccc(Cl)cc1`, for which the activation was -1.33% (inactive).

As to `Cc1nc2ccccc2cc1O`, the activation was 4.33% (active).

In the case of `COc1ccc(-c2cn3cccnc3n2)cc1`, the activation is 79.8% (active).

As for `COc1cc(/C=C/C(=O)Nc2ccc(OC)c(S(=O)(=O)N3CCOCC3)c2)ccc1OCC#N`, the activation was 93.1% (active).

Consider `Cc1ccc(C2Nc3ccccc3C(=O)N2CCN2CCNC2=O)cc1` (stereo unspecified), for which the activation is 19.4% (active).

For `Cc1cccn2c(=O)c3cc(C#N)c(=NC(=O)c4cccnc4)n(CC4CCCO4)c3nc12` (stereo unspecified), the activation is -72.9% (inactive).

On to `CC1CCCN(C(=O)c2cc(-c3ccco3)nc3ccccc23)C1` (stereo unspecified), for which the activation is 35.5% (active).

In the case of `Oc1ccc2ccc3cccc[n+]3c2c1`, the activation is 38.2% (active).

Regarding `C=CCn1c(N)c(S(=O)(=O)c2cccs2)c2nc3ccccc3nc21`, the activation is -4.5% (inactive).

Take `COC(=O)c1cnn2c(C(F)(F)F)cc(-c3ccco3)nc12`: the activation was 35.9% (active).

Regarding `CCCCCC(=O)Nc1ccc(-c2cn3cccnc3n2)cc1`, the activation is 28.5% (active).

As to `COc1cccc2sc3cc(NCC[C@@H]4CCCN4C)ccc3c(=O)c12`, the activation was 38.3% (active).

Regarding `CCCc1cc(=O)oc2c(C)c(O)c(CN3CCCCC3)cc12`, the activation was 68.1% (active).

Consider `COCCCn1c(-c2cccs2)nc2nc3ccccc3nc21`, for which the activation is 24.8% (active).

As to `COC(=O)Cc1nc2c(N)nc(N)nc2[nH]c1=O`, the activation was 16.8% (active).

On to `CC(=O)Nc1ccc(S(=O)(=O)NCC(=O)OCc2cc(=O)oc3ccc4ccccc4c23)cc1`, for which the activation is 209% (active).

As to `O=C(OC1CCOC1=O)c1ccc(-c2nc3ccccc3s2)s1` (stereo unspecified), the activation is 13.6% (active).

Consider `CC(C)(C)OC(=O)c1c(N)n(CCCN2CCCC2=O)c2nc3ccccc3nc12`, for which the activation was 80.7% (active).

Regarding `COCCN(CCOC)c1nc(N)c2c(N)nc3c(c2c1C#N)CC(=O)N3Cc1ccc(Cl)cc1`, the activation was -34.7% (inactive).

As to `O=c1oc2cc(O)ccc2cc1-c1ccc(F)cc1`, the activation was 80.8% (active).

`CCn1c(=N)c(C(=O)NCCCOC)cc2c(=O)n3cccc(C)c3nc21`: the activation is 74.4% (active).

For the molecule `CCc1ccc(-c2cc(C(=O)NCc3ccco3)c3ccccc3n2)s1`, the activation is 73.9% (active).

For `Cc1c(C)c2c(OCC(=O)N[C@@H](C(=O)O)c3ccccc3)cc3c(c2oc1=O)CCC(C)(C)O3`, the activation is 49.4% (active).

Take `CN(C)CCCn1c(N)c(C#N)c2nc(C#N)c(C#N)nc21`: the activation was 46.2% (active).

Regarding `Cc1nc2ccc(N)nc2nc1C`, the activation is 59.7% (active).

Consider `CN1CCCc2cc(C#N)c(=O)[nH]c21`, for which the activation was 38.1% (active).

As to `Cc1c(C)c2c(OCC(=O)NCCCO)cc3c(c2oc1=O)CCC(C)(C)O3`, the activation is 55.7% (active).

For the molecule `O=C(Oc1c(-c2ccco2)oc2ccccc2c1=O)c1cccnc1`, the activation was 18.8% (active).

Regarding `Cn1cccc1/C=N/NC(=O)CNc1cccc2ccccc12`, the activation is 1.38% (inactive).

Regarding `CCCCCn1c(=O)c(C(=O)OCC)c(Cl)c2ccccc21`, the activation is -2.49% (inactive).

In the case of `CC(C)Cc1nc(Nc2ccc(S(=O)(=O)N3CCCC3)cc2)c2nnn(Cc3ccccc3)c2n1`, the activation is 38.6% (active).

On to `O=C(Nc1nncs1)c1ccccc1NS(=O)(=O)c1cccs1`, for which the activation was 38.3% (active).

As to `O=c1c(-c2ccccc2)coc2c(CN3CCOCC3)c(O)ccc12`, the activation was 15.3% (active).

As for `O=c1oc2c(CN3CCCCC3)c(O)ccc2c2c1CCCCC2`, the activation was 68.6% (active).

Regarding `CC(C)=NN1C(=O)c2ccccc2NC1(C)C`, the activation was 24.5% (active).

As for `CN(C(=O)c1ccccn1)c1nnc(-c2ccccn2)s1`, the activation was 85.1% (active).

Take `CNc1cncc(-c2ccc(NS(C)(=O)=O)cc2)n1`: the activation was 46.5% (active).

Take `COCc1cc(=O)oc2cc(NS(=O)(=O)c3ccc(C)cc3)ccc12`: the activation is 70.4% (active).

Regarding `COc1ccc2nc(Nc3nc4cc5c(cc4s3)OCCO5)sc2c1`, the activation is -11.5% (inactive).

Consider `CC(=O)Nc1nc2ncccn2c1-c1ccc(C(F)(F)F)cc1`, for which the activation was 41.3% (active).

Consider `CCCn1c(=NC(C)=O)c(C(=O)OCC)cc2c(=O)n3ccccc3nc21`, for which the activation was 32.4% (active).

Turning to `CC1(C)CC(=O)c2cc(OCC(=O)NCC3CCCO3)ccc2O1` (stereo unspecified), the activation was 57.9% (active).

On to `CC(C)(C)Nc1c(-c2cccs2)nc2ccccn12`, for which the activation is -64.5% (inactive).

For `FC(F)(F)Oc1ccc(-c2cn3cccnc3n2)cc1`, the activation is 36.4% (active).

For the molecule `CCCCc1cc(=O)oc2cc(C)cc(OCc3nn[nH]n3)c12`, the activation was 29.5% (active).

With `Cc1ccc2nc3c(cc(C(=O)NCCc4ccccc4)c(=N)n3CC3CCCO3)c(=O)n2c1` (stereo unspecified), the activation was -37.3% (inactive).

Regarding `COc1ccc2oc(=O)c(C(=O)N3CCCC3)cc2c1`, the activation is 23.6% (active).

Take `Cc1cc(N2CCOCC2)nc2ccc(NC(=S)N3CCN(Cc4ccccc4)CC3)cc12`: the activation is 12.7% (active).

Consider `CCN(CC)CCCC(C)n1c2nc(=O)[nH]c(=O)c-2nc2cc(Cl)ccc21` (stereo unspecified), for which the activation is 69.7% (active).

Take `CN(CCc1ccccn1)S(=O)(=O)c1ccc2c3c(cccc13)C(=O)N2`: the activation is 71.8% (active).

Turning to `COC(=O)C1=NN(c2ccccc2)C2C(=O)N(c3ccccc3OC)C(=O)C12` (stereo unspecified), the activation is 14.9% (active).

Take `Nc1ccc2nn(-c3ccc(Cl)cc3)nc2c1`: the activation was 62.1% (active).

As for `Cc1cc(S(=O)(=O)c2cc3ccc(O)c(C)c3oc2=O)ccc1F`, the activation was 63.2% (active).

Consider `CCOc1ccccc1C1C(C(=O)OC)=CN(C)C=C1C(=O)OC`, for which the activation was -18% (inactive).

Turning to `Cc1ccsc1-c1cc(C(=O)O)c2c(ccc3ccccc32)n1`, the activation is 21.4% (active).

As to `C[C@@H]1C(c2ccc(F)cc2)=NN(c2ccc(Br)cc2)[C@H]1C(=O)N1CCOC1=O`, the activation is 26.5% (active).

Turning to `CN(C(=O)c1cc2c(=O)n3ccccc3nc2s1)C1CCCCC1`, the activation is 23% (active).

In the case of `CC(=O)Oc1ccc2c(C)c(CC(C)O)c(=O)oc2c1` (stereo unspecified), the activation was 80% (active).

For the molecule `Cc1cc(=O)oc2c3c(cc(OCC(=O)NCCC(=O)N[C@@H](C)C(=O)O)c12)OC(C)(C)CC3`, the activation is 65.1% (active).

As to `O=C1NC(c2cccc(Cl)c2)Nc2ccccc21` (stereo unspecified), the activation was 18.9% (active).

Regarding `CCOc1c2ccc(C(=O)NCc3ccc4c(c3)OCO4)cc2nn1C`, the activation is 4.67% (active).

As for `Cc1oc2nc(SCC(=O)Nc3ccc(S(N)(=O)=O)cc3)nc(NC(=O)c3ccccc3)c2c1C`, the activation was 3.36% (inactive).

With `C/C(=C\c1ccccc1)C1NC(=O)c2c(sc3c2CCCC3)N1` (stereo unspecified), the activation was 14.5% (active).

As for `CCCCN(C)CCCNC(=O)c1cc(-c2cccs2)nc2ccccc12`, the activation was -40.9% (inactive).

For `COC(=O)c1ccc(C2C3=C(Nc4nnnn42)c2ccccc2OC3)cc1` (stereo unspecified), the activation is 4.8% (active).

For `CC1CC(C)CN(S(=O)(=O)c2cccc(C(=O)N3C(=O)c4cccc(N)c4C3=O)c2)C1` (stereo unspecified), the activation is 228% (active).

As to `CCS(=O)(=O)Nc1cc(C(=O)OC)ccc1C(=O)OC`, the activation was 8.19% (active).

Turning to `CCCN(CC(=O)NC(=O)NC1CCCCC1)CC(=O)Nc1cc(Cl)ccc1Cl`, the activation is 4.93% (active).

For `CC(=O)NN1C(=O)c2ccccc2NC1c1ccccc1` (stereo unspecified), the activation is 35.4% (active).

For `N#CC1=C(N)Oc2c(sc3ccccc23)C1c1ccco1` (stereo unspecified), the activation was -21.2% (inactive).

Regarding `COc1cc2c(cc1OC)CC1(CCCCC1)N=C2`, the activation was 44.6% (active).

Take `Nc1ccccc1-c1nc2ccncc2[nH]1`: the activation is 5.73% (active).

Regarding `COc1ccc(C2=CC(c3cccc(OC)c3)n3nnnc3N2)cc1` (stereo unspecified), the activation is -27.9% (inactive).

On to `CCN(CC(=O)Nc1c(F)cccc1F)C(=O)c1ccc(-c2ccc(C(C)=O)cc2)o1`, for which the activation is -16.2% (inactive).

For `COc1ccc2nc(-c3ccccn3)ccc2c1`, the activation was 4.08% (active).

As to `Cc1cc(C)c2nc3nc(C)cc(C)c3c(N)c2c1`, the activation was 70.4% (active).

Take `CCc1nc(Nc2ccc(NC(C)=O)cc2)c2oc3ccccc3c2n1`: the activation was 218% (active).

`CC(C)(C)C(=O)Nc1ccc(-c2cn3cccnc3n2)cc1`: the activation is 80.3% (active).

For `Cc1cc(C)c2c(n1)nn1c(-n3ccnc3)cc(C)nc21`, the activation was 44.4% (active).

For `Cc1cc2c(nc1C)CCCN2C`, the activation is 2.55% (inactive).

Take `CCN(CC)CCCNC(=O)c1cc2c(=O)[nH]c3ccc(C)cc3c2s1`: the activation is 12.5% (active).

In the case of `CN1c2ccccc2-c2nc3ccccc3n2C1c1ccco1` (stereo unspecified), the activation is 11.9% (active).

For `COC(=O)c1cc(N2CCNCC2)nc2ccccc12`, the activation is 33.6% (active).

Take `N#Cc1nc(-c2cccc3ccccc23)oc1N`: the activation is 76.5% (active).

On to `CCOC(OCC)c1ccc(/C=C\c2nccc(N)n2)cc1`, for which the activation is -13.8% (inactive).

For `CCN1CCN(C(=O)c2cc3cc4ccc(OC)cc4nc3s2)CC1`, the activation was -12.4% (inactive).

`CCN1CCc2c(C#N)c(NCc3ccccc3)nc(NCCO)c2C1`: the activation was 28.7% (active).

Regarding `O=C(/C=C/c1ccc2c(c1)OCCO2)c1ccc(O)cc1`, the activation was 3.03% (inactive).

On to `NC(N)=Nc1nc(-c2ccccc2)c2cc(Cl)ccc2n1`, for which the activation was -2.58% (inactive).

As to `COc1nc(N=C(N)N)nc2c(C)cccc12`, the activation was 20.6% (active).

Regarding `CC(=O)Nc1ccc(-c2cn3cccnc3n2)cc1`, the activation is 73.5% (active).

As for `CCC(c1nnnn1Cc1ccco1)N(CCc1ccccc1)Cc1cc2ccc(OC)cc2[nH]c1=O` (stereo unspecified), the activation is 1.63% (inactive).

Take `CCOC(=O)C1=C(O)/C(=C/c2ccc(OCC(=O)Nc3ccc(C)cc3)cc2)N=C1C`: the activation is 3.03% (inactive).

For the molecule `COc1ccc2c(c1)CCc1cn3ncc(C#N)c3nc1-2`, the activation was -65.2% (inactive).

Turning to `Cc1cc2cc3n(c2nn1)N=C(Cl)CC3`, the activation is 37.9% (active).

As for `Cc1ccc(-c2nn(-c3ccccc3)cc2/C=C/C(=O)Nc2cccc(S(N)(=O)=O)c2)cc1`, the activation was 251% (active).

Turning to `CCOc1ccc(-n2c(SCC(=O)Nc3cc(C)c(NC(=O)c4ccccc4)cc3OC)nnc2-c2cccs2)cc1`, the activation is 19.4% (active).

For the molecule `CC1(C)Oc2ccc3ccc(=O)oc3c2/C(=N/O)C1=O`, the activation is 84.6% (active).

As for `Cc1cccn2c(=O)c3cc(C(=O)NCCN4CCOCC4)c(=N)n(Cc4cccnc4)c3nc12`, the activation is 18.1% (active).

As for `CCOC(=O)c1[nH]c2ccc(OC)cc2c1NC(=O)CCN1CCN(Cc2ccccc2)CC1`, the activation is -3.59% (inactive).

Source of the values: PubChem BioAssay AID686952 (The Scripps Research Institute Molecular Screening Center, 2013).
